High-throughput results (PubChem BioAssay)
The list is not random: actives were taken first. Their share in the collection is about 3.9%.
KKLEB cytotox: counter-screen for CF NF-kB inhibitors: cytotoxicity; KKLEB CF airway cells viability, ATPlite luminescence, overnight; hits give low values; cells stimulated with P. aeruginosa culture filtrate; activity change (cytotoxicity), % at 5 µM; hit rate 0.36% among 360,000;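 active means corrected activity change at or below -50% at 5 µM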
CF NFkB block: cystic fibrosis NF-kB activation inhibition | KKLEB NF-kB-GFP reporter, PAF-induced, GFP fluorescence overnight | inhibition, % at 5 µM | hit rate 0.86% among 360,000;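 active means at least 50% inhibition at 5 µM, scaled per plate between neutral and stimulator controls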;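 further: PAF is a Pseudomonas aeruginosa culture filtrate used as stimulus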
HIF-2a inh: HIF-2a inhibition | inhibition, % at 18.8 µM | 786-0 RCC cells HIF-2a reporter, luciferase luminescence, overnight | hit rate 0.72% among 360,000;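 active means inhibition of the luminescence signal of 40% or more relative to plate controls, in a single-dose primary screen at 18.75 µM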
Peg3 promoter: reduces Peg3 promoter-driven luciferase expression in HeLa. HeLa PEG-Prom luciferase reporter, luminescence, overnight. inhibition, % at 20 µM. hit rate 1.7% among 360,000. AID 588405;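 active means inhibition of at least 50% at 20 µM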
TWEAK Fn14 block: blocks TWEAK-Fn14 interaction in a reporter cell assay; hit rate 2% among 360,000; TWEAK-stimulated Fn14 reporter cells, luciferase luminescence, 8 h; inhibition, % at 10 µM; in the data active means inhibition above about 50%
TROY NFkB inh: inhibitors of TROY-dependent NF-kB signaling | Q293 LMP1-TROYcd NF-kB luciferase reporter, 4 h | inhibition, % at 10 µM | hit rate 0.98% among 360,000 | AID 1347056;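 active means compounds whose plate-normalised and pattern-corrected inhibition of the luciferase reporter signal at the single screening dose is 50% or more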
Each line names hits and unclear results; the compound was inactive in the other large screens.

COc1ccc(/C=C/C(=O)Nc2ccccc2C(F)(F)F)cc1OC	none
COc1ccc2[nH]c3c(C)c4ccncc4c(C)c3c2c1	CF NFkB block 78, Peg3 promoter 107, TWEAK Fn14 block 54
COc1ccc(S(=O)(=O)N2CCCCC2)cc1-n1cnnn1	none
Cc1ccc(-n2c3c(cc(C(=O)NCC(=O)c4ccccc4)c2=O)C(=O)CCC3)cc1	TWEAK Fn14 block 92.8
CN(C)c1ccc2c(=O)c3ccccc3oc2n1	TWEAK Fn14 block 55.2
COc1ccc2c(c1)CC/C(=C\c1ccc(OC)c(Cn3cccn3)c1)C2=O	TWEAK Fn14 block 59
Cc1ccc(-c2nc(-c3nccc4ccccc34)oc2-c2ccccc2)cc1	TROY NFkB inh 62.5
COc1ccc(-c2cc(C(=O)N3CCOCC3)no2)cc1	TWEAK Fn14 block 65
O=C(CCCc1ccccc1)NCCc1ccccc1	none
COC(=O)c1sccc1NC(=O)Nc1ccc(C(C)=O)cc1	TWEAK Fn14 block 59
CS(=O)(=O)N1CCc2cc(-c3csc(NC(=O)Cc4cccs4)n3)ccc21	TWEAK Fn14 block 80
O=C(c1csc2ccccc12)N1CCN(c2ccccn2)CC1	none
CC(C)C1C(=O)N(Cc2cn(CCC3OCCCO3)nn2)CCS(=O)(=O)N1Cc1ccc(-c2ccc(Cl)c(Cl)c2)cc1 (centres undefined)	Peg3 promoter 88.2
COc1ccc(CNC(=O)Nc2nnc([C@H]3C[C@H](O)[C@@H](CO)O3)s2)cc1	none
CN(Cc1cccnc1)C(=O)CCCc1c[nH]c2ccccc12	none
CCc1ccc2c(c1)C1(C(=O)N2)N2CCCC2C(C(=O)c2ccc3ccccc3c2)C12C(=O)Nc1ccccc12 (centres undefined)	Peg3 promoter 104.0
N#CC1=C2N=C(N)c3c(sc4c3CCCCC4)N2C2=C(C(=O)CCC2)C1c1ccccc1 (centres undefined)	TROY NFkB inh 54.0
O=[N+]([O-])c1ccc(S(=O)(=O)c2cccc(C(F)(F)F)c2)nc1	CF NFkB block 89, HIF-2a inh 52, Peg3 promoter 100, TROY NFkB inh 62
CCCn1c(SCC(=O)Nc2cccc(Cl)c2Cl)n[nH]c1=O	none
O=C(OCCN1CCCCC1)c1ccccc1Cl	none
O=C(Cc1cccs1)Nc1nc(-c2ccc(F)cc2F)cs1	none
COc1ccc(C(C#N)=C2C=C(Cl)C(=NO)C=C2Cl)cc1	CF NFkB block 68, TWEAK Fn14 block 75
CN(C)C(=O)CSc1cccc2cccnc12	TWEAK Fn14 block 96
CC(Nc1ncnc2sccc12)c1ccccc1 (centres undefined)	TWEAK Fn14 block 54
Cc1cc(Sc2nc(N)ncc2[N+](=O)[O-])ncn1	Peg3 promoter 78.9
CCCn1c(C)cc(C(=O)COC(=O)c2cc(=O)[nH]c3ccccc23)c1C	none
COc1cc(C(C)=O)ccc1OCC(O)CN1CCN(c2ccccn2)CC1 (centres undefined)	TWEAK Fn14 block 108
O=C(NC(c1ccc(-c2ccccc2)cc1)c1cnccn1)C1CCN(Cc2ccc(Oc3ccccc3)cc2)CC1 (centres undefined)	Peg3 promoter 56
O=C(c1cn(Cc2ccccc2)nc1-c1cccnc1)N1CCN(Cc2c(F)cccc2Cl)CC1	none
COc1ccccc1NC(=O)COc1ccc(/C=N/NC(=O)CSCc2ccc(Cl)cc2)cc1	TROY NFkB inh 51
Cc1ccc(S(=O)(=O)Nc2ccccc2C(=O)Nc2ccc(S(=O)(=O)Nc3nccc(C)n3)cc2)cc1	none
COc1ccc(NC(=O)C2CCCCN2CC(=O)OCc2ccccc2)cc1OC (centres undefined)	none
C[C@H](O)[C@@H]1CN2CCc3c([nH]c4ccccc34)[C@@H]2C[C@@H]1N(C)C(=O)Nc1ccc(F)cc1	none
O=C(O)/C=C/c1ccc(O)cc1	none
CC(=O)n1cc([C@@H]2C=C(C(=O)N3CCN(Cc4ccc5c(c4)OCO5)CC3)O[C@H](OCCCCO)C2)c2ccccc21	none
C=CCCN([C@H](CO)Cc1ccccc1)S(=O)(=O)c1ccccc1Br	none
O=c1nc2s/c(=C\c3ccc(-c4ccccc4[N+](=O)[O-])o3)c(=O)n2nc1-c1ccccc1	TWEAK Fn14 block 57
COc1cc(/C=N/NC(=O)COc2ccc(Cl)cc2)ccc1OS(=O)(=O)c1ccc(C)cc1	none
COc1cc(C(=O)NC2CCN(C)CC2)ccc1Nc1ncc2c(n1)N(C1CCCCC1)CCC(=O)N2C	Peg3 promoter 91
Cc1snc(S(=O)(=O)/C(C#N)=N/Nc2ccc(C(F)(F)F)cc2)c1C#N	TROY NFkB inh 51.6
CC(=O)NC1CC2CCCC(C1)N2S(=O)(=O)c1cccc(F)c1 (centres undefined)	TWEAK Fn14 block 104
Cc1nn(C(C)C(=O)c2cccc(Cl)c2)c(C)c1[N+](=O)[O-] (centres undefined)	none
Cn1c(NCC(O)CO)nc2c1c(=O)n(Cc1ccc(Cl)c(Cl)c1)c(=O)n2C (centres undefined)	none
O=C(Nc1ccc(-c2nc3ccccc3o2)cc1)C1CCCO1 (centres undefined)	none
CC(=O)Nc1ccc(NC(=O)CCn2cnnn2)cc1	none
Cc1nc2cc(NC(=O)Nc3ccccc3Cl)ccc2n1C	TWEAK Fn14 block 59
C=CCN1c2ccccc2[C@]23C[C@@H](C(=O)OC)N(C(=O)c4cccs4)C2=NC(C(=O)OC)=C(C(=O)OC)[C@H]13	Peg3 promoter 75.0
COc1ccc(Br)cc1C(=O)Nc1ccc(NC(=O)c2ccco2)cc1	none
CC(C)OC(=O)c1cn(-c2ccccc2)nc1-c1ccc2c(c1)OCCO2	none
CCOC(=O)C1CCN(Cc2nc3ccccc3c(=O)n2-c2ccc(OCC)cc2)CC1	none
CCCCOc1ccc(-c2nc(-c3cccnc3)no2)cc1	none
C[C@H](CO)N1C[C@H](C)[C@@H](CN(C)S(=O)(=O)c2cccc(F)c2)OCc2cn(nn2)CCCC1=O	none
c1ccc(-c2cc(-c3nc(-c4ccccn4)no3)c3ccccc3n2)cc1	none
O=C(Nc1ccc(F)cc1)c1ccc2c(=O)n3c(nc2c1)CCCCC3	none
Cc1cc(NC(=O)c2ccc3c(c2)OCCO3)no1	TWEAK Fn14 block 77
COc1ccccc1C(=O)O/N=C(/C)c1ccc(N2C(=O)C3CCCCC3C2=O)cc1 (centres undefined)	none
O=c1c2ccccc2nc(/C=C/c2ccc([N+](=O)[O-])cc2)n1CCCO	none
